S2 tox: cell viability loss in ATXN counter-screen. Potency, µM (titrated, usually from 56.7 µM), actives largely listed as cytotoxic. actives 0.49% (n = 400,000). S2 cells (HEK-293 line with an ATXN2-luciferase reporter) viability, CellTiter-Fluor protease fluorescence, 24 h; note: nearly all actives have a fitted effect of over 40% in size
ATXN2 expr inh: inhibitors of ATXN2 expression | HEK-293 ATXN2-luciferase reporter, luminescence, 24 h | Potency, µM (series often up to 57 µM), actives largely listed as inhibitors | actives 0.72% (n = 360,000) | AID 1745845; note: nearly all actives have a fitted effect of over 55% in size
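ATXN2-luciferase reporter cells (luciferase flanked by upstream and downstream ATXN2 gene portions) were treated 24 h at 37 °C with compounds at up to 57 uM. SteadyGlo luminescence gave expression; GF-AFC fluorescence gave viability.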
IL-1B inflam inh: inhibitors of inflammasome signaling (IL-1 beta secretion); THP-1 LPS/ATP IL-1B secretion, AlphaLISA, 16 h; active compounds read low; activity change, % at 57.5 µM; actives 4.7% (n = 360,000); in the data active = activity change below about -50%; inconclusive = mostly about -30% to -49%
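THP-1 cells pretreated 1 hr with compounds (up to 57.5 uM final), then stimulated with LPS (250 ng/mL final) plus ATP (1.25 mM final); secreted IL-1B measured by AlphaLISA after 16 hr, decreased signal indicating inhibition.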
DRD3 agonist: agonists of human D3 dopamine receptor | max activation, % | D3R DiscoveRx beta-arrestin cells, luminescence, 90 min | P35462 | AID 652048 | actives 0.58% (n = 410,000); in the data active = max activation above about 30%
Target sequence (P35462 whole entry, looked up): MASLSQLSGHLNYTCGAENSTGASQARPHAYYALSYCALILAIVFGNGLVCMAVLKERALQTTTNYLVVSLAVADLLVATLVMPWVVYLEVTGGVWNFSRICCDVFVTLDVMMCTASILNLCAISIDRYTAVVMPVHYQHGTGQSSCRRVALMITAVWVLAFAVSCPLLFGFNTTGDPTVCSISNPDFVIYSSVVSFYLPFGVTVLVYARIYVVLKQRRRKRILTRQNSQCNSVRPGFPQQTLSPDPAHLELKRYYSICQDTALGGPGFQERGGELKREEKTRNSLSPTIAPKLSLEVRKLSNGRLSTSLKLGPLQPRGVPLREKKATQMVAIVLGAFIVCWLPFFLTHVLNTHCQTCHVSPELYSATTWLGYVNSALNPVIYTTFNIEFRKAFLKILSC
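Agonist mode: compounds and dopamine controls were applied to plated cells for 90 min at 37 degrees C after an overnight attachment at 1500 cells/well. Luminescent read-out followed 30 - 60 minutes at room temperature with DiscoveRx detection reagent.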
a7 integrin act: activates integrin-mediated alleviation for muscular dystrophy. alpha7betagal myoblasts, beta-gal FDG fluorescence, 48 h. Potency, µM (doses to about 38.3 µM), usual class: activators. actives 0.064% (n = 350,000); note: nearly all actives have a fitted effect of over 60% in size
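alpha7betagal+/- myoblasts (passage 13, 250/well) treated 48 h at 37C with compounds at 1:260 dilution of DMSO stock. Lysed, then beta-galactosidase activity read as FDG fluorescence (ex 480/em 540) after 30 min, with pre-read for autofluorescence.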
DRD3 antagonist: antagonists of human D3 dopamine receptor | P35462 | D3R cells, DiscoveRx beta-arrestin luminescence, antagonist mode; active compounds read low | max response, negative = inhibition, % | actives 2.5% (n = 360,000); in the data active = max response below about -50%; inconclusive = no clear call, values can overlap the other calls
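Cells expressing the human receptor were seeded at 1500 cells/well, incubated overnight at 37 degrees C in 5% CO2, then exposed to library compounds with dopamine controls for 90 minutes at 37 degrees C before luminescent detection.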
Hits are given with their value; i = inactive; ? = inconclusive; nt = no result shown; [ ] = dose if it differs, or a comment. This is a sample that favours compounds with a hit; in the whole collection about 7% have one here. Unless noted, calls come from the whole dose curve; as a rule, active = well fitted curve in the direction sought with a large enough effect; inconclusive = small, poorly fitted or top-dose-only effect, or another doubt; inactive = no such curve, though single readings can be large; an effect the other way counts as inactive or inconclusive.

SMILES	S2 tox	ATXN2 expr inh	IL-1B inflam inh	DRD3 agonist	a7 integrin act	DRD3 antagonist
CCCCCCCCN1C(=O)[C@H](CC(=O)NCc2cccc(C(F)(F)F)c2)C[C@@]2(C(=O)OC)CCCCC=C12	?	?	-54.9	i	nt	i
O=C(CSc1nnc(Cc2ccccc2)o1)N1CCCc2ccccc21	i	i	i	i	i	i
CCOC(=O)C(=CNc1ccc2c(c1)nnn2-c1ccc(Cl)cc1)C(=O)OCC	?	24µM	i	i	i	i
O=C(c1cc(-c2ccc(F)cc2)nc2ccccc12)N1CCN(C2CCS(=O)(=O)C2)CC1 (stereo not given)	nt	nt	i	i	?	i
CC(=O)c1ccc(NC(=O)c2ccc(C)c(S(=O)(=O)N3CCOCC3)c2)cc1	i	i	i	i	i	i
O=C1C=C(c2ccccc2Oc2ccccc2)C[C@@H](c2ccc3c(c2)OCO3)C1	i	i	-58.0	i	i	i
CCN(C(=O)COC(=O)c1nc2nc(C)cc(C)n2n1)C1CCS(=O)(=O)C1 (stereo not given)	i	i	i	i	i	i
COc1ccc(CCN2C(=O)NC(NC(=O)c3ccccc3OC)(C(F)(F)F)C2=O)cc1OC (stereo not given)	i	i	nt	i	nt	nt
CCN(CC)c1ccc(S(=O)(=O)N2CCCCC2)cc1NC(=O)C1CSC2(C)CCC(=O)N12 (stereo not given)	i	i	-50.1	i	?	i
O=C(Nc1ccn(CCCN2CCN(Cc3cccc4ccccc34)CC2)c(=O)n1)OCc1ccccc1	nt	28.2µM	?	i	i	i
CN(C(=O)CSc1ncnc2ccccc12)C1CCCCC1	?	i	-89	i	i	i
Cc1cccc(OCC(=O)Nc2ccc3c(c2)nc(CCN2CCC(C)CC2)n3C)c1	?	i	-64.4	i	i	?
Cc1ccc(S(=O)(=O)N2CCCCC2)cc1NC(=O)CSc1nnc(C2CC2)n1C	i	i	i	i	i	-71
COC(=O)c1cc(C(=O)OC)n(Cc2ccc(F)cc2)c1C	i	i	i	i	i	i
Cc1cc(/C=C2\Sc3ccccc3N2C)cc(C)[n+]1CC1CCCO1 (stereo not given)	nt	1.2µM	-101	i	i	i
CC[C@]12c3[nH]c4cc(-c5ccco5)ccc4c3CCN1C(=O)[C@@H](CC(=O)NCc1ccco1)C[C@@H]2C(=O)N1CCN(C(=O)C2CC2)CC1	i	i	i	i	i	?
c1csc(C2CCCN2c2nc3nonc3nc2NC2CC2)n1 (stereo not given)	i	i	i	i	i	i
CCOc1cccc(C(=O)NC(=S)Nc2ccc3c(c2)OCCO3)c1	?	i	-54	i	i	i
Cc1cccc(NC(=O)c2ccc(S(=O)(=O)N3CCCCCC3)cc2)n1	i	i	-70	i	i	i
Cc1ccc(CC2CC(=O)N(c3cc(C)on3)C2=O)cc1 (stereo not given)	i	i	i	i	i	i
COc1ccc(C(C#N)N2CCCCCC2)cc1OC (stereo not given)	i	i	i	i	i	i
COc1cc(-c2cc(C(=O)Nc3ccccc3N3CCOCC3)c3ccccc3n2)cc(OC)c1OC	i	i	-67	i	?	i
CCNC(=S)/N=C(\N)Nc1nc(C)c2cc(C)ccc2n1	i	i	-91	i	i	i
CCC(C)(C)C1CCc2[nH]nc(C(=O)NN)c2C1 (stereo not given)	i	i	i	i	i	i
Cn1c(N)cc(=O)n(Cc2ccccc2)c1=O	i	i	i	i	i	i
SMILES	S2 tox	ATXN2 expr inh	IL-1B inflam inh	DRD3 agonist	a7 integrin act	DRD3 antagonist
CC1CCN(C(=O)CSc2c3c(nc4ccc(Cl)cc24)CCCC3)CC1	nt	nt	nt	68.7	nt	nt
Cc1ccccc1C(=O)N1CCN(c2ccc(NC(=O)CSc3ccc(Cl)cc3)cc2)CC1	i	?	-72	i	i	i
O=C(c1ccncc1)N(c1ccc2oc3c(c2c1)CCCC3)S(=O)(=O)c1ccc(F)cc1	i	i	-138	i	i	i
C[N+](C)(C)CC(=O)N/N=C/c1c2ccccc2cc2ccccc12	i	i	i	i	i	i
Nc1nc2ccccc2n1CCOc1ccc(F)cc1	?	nt	-51	i	i	i
CCCCNC(=O)c1nc(-c2ccc(C(F)(F)F)cc2)oc1-c1ccccc1	nt	nt	i	i	nt	i
CC1CCN(C(=O)c2ccc3ccccc3c2)CC1	i	i	i	i	i	i
CCOC(=O)C1CCN(C(=O)c2cccc(NS(=O)(=O)c3ccc(F)c(F)c3)c2)CC1	i	i	-101	i	i	i
CCC(=O)Oc1ccc(C(=O)Nc2ccc3c(c2)OCO3)cc1	?	i	-58	i	i	i
Cc1ccc(N(C(=O)c2csnn2)C(C(=O)NC2CCCC2)c2ccccn2)cc1 (stereo not given)	i	i	i	i	i	i
Cc1[nH]c2ccc(Br)cc2c(=O)c1CN1CCOCC1	i	i	i	i	i	-70
O=C(/C=C/c1ccc([N+](=O)[O-])cc1)c1ccccc(=O)c1O	nt	?	-98.0	i	i	-106.5
N#CC1=C2N=C(N)c3ccccc3N2C2=C(C(=O)CCC2)C1c1ccccc1F (stereo not given)	i	nt	i	i	i	i
Cc1ccc(S(=O)(=O)N2CCCCC2)cc1NC(=O)Cn1cc(C(F)(F)F)ccc1=O	i	i	i	i	i	i
Cc1cc(CC(C)C)n(-c2nc3ccccc3c(=O)n2OCC(N)=O)n1	i	i	i	i	i	i
CCc1[nH]nc2c1C(C1C=CCCC1)C(C#N)=C(N)O2 (stereo not given)	?	nt	-54	i	i	i
CCc1nnc(SCc2nc(-c3ccccc3F)oc2C)c2cc3sccc3n12	i	i	nt	i	nt	nt
CCCN(CC(=O)Nc1cc(Cl)cc(Cl)c1)CC(=O)Nc1ccc(F)c(F)c1F	?	?	-97	i	i	i
Cc1cc(NC(=O)CSc2nnc3c4c(C)c(C)sc4ncn23)no1	i	i	i	i	i	i
COc1cc(C=C2CCCC(=Cc3ccc(OCC4CO4)c(OC)c3)C2=O)ccc1OCC1CO1 (stereo not given)	?	nt	-104.5	i	i	i
COc1cccc(C(=O)N[C@@H](CCSC)c2nc3ccccc3[nH]2)c1	i	i	i	i	i	i
CC(C)N1CCC2(CC1)N=C(c1ccc3c(c1)OCO3)CC(c1cc(Cl)ccc1O)N2 (stereo not given)	?	?	-117	i	i	i
CCOc1ccc(C(=O)N2CCN(c3ccccc3)CC2)cc1	i	i	i	i	i	i
c1ccc(-c2cc3nc(NCc4cccs4)nc(NCc4ccc5occc5c4)c3s2)cc1	?	?	-89	i	nt	i
O=C(Nc1ccc([N+](=O)[O-])cc1)Nc1ccc2c(c1)OCCO2	i	i	-68	i	i	?
S=C(NCc1ccco1)Nc1cccc(Cl)c1	i	i	i	i	i[7.66 µM]	i
COc1cccc(/C=N/NC(=O)c2nc(-c3ccccc3)cc(-c3ccccc3)n2)c1O	i	10µM	i	i	i	i
COc1ccc(CCNC(=O)c2cc(-c3ccc(C)c(C)c3O)n[nH]2)cc1OC	i	i	?	i	i	i

Screening data as filed in PubChem BioAssay.
